POLI inh: DNA polymerase iota (human) inhibition. AID 588590. Pol iota fluorescent replication assay, 10 min. Potency, µM (top dose mostly 115 µM), inactives show at the highest dose activity, negative = inhibition, usual class: inhibitors. Q9UNA4. 390,000 tested, 1% active
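Pol iota at 10 nM preincubated 15 min with compounds at room temperature; reaction started with fluorescent substrate, 50 nM final. Fluorescence read kinetically at 0 and 10 min; buffer-only wells as negative control.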
POLB inh: inhibitors of human DNA polymerase beta; Pol beta primer extension/strand displacement, fluorescence kinetic; 340,000 tested, 1.3% active; Potency, µM (top dose mostly 114 µM), without a hit: at the top dose activity change, negative = inhibition, most hits filed as inhibitors; P06746; further: on the % scale 0 is the no-effect control and ±100 the full control effect
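Homogeneous kinetic assay of primer extension and strand displacement by 10 nM Pol beta, preincubated 15 min at room temperature with compound before 50 nM substrate (final) was added. Read at 0 and 10 min; four-parameter Hill fit.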
POLK inh: blocks human DNA polymerase kappa activity | Q9UBT6 | purified Pol kappa, fluorescent DNA synthesis assay, 10 min | Potency, µM (highest dose often 107 µM), inactives show at the highest dose activity, negative = inhibition, most hits filed as inhibitors | 400,000 tested, 0.53% active; further: on the % scale 0 is the no-effect control and ±100 the full control effect
Target sequence (Q9UBT6 whole entry, looked up): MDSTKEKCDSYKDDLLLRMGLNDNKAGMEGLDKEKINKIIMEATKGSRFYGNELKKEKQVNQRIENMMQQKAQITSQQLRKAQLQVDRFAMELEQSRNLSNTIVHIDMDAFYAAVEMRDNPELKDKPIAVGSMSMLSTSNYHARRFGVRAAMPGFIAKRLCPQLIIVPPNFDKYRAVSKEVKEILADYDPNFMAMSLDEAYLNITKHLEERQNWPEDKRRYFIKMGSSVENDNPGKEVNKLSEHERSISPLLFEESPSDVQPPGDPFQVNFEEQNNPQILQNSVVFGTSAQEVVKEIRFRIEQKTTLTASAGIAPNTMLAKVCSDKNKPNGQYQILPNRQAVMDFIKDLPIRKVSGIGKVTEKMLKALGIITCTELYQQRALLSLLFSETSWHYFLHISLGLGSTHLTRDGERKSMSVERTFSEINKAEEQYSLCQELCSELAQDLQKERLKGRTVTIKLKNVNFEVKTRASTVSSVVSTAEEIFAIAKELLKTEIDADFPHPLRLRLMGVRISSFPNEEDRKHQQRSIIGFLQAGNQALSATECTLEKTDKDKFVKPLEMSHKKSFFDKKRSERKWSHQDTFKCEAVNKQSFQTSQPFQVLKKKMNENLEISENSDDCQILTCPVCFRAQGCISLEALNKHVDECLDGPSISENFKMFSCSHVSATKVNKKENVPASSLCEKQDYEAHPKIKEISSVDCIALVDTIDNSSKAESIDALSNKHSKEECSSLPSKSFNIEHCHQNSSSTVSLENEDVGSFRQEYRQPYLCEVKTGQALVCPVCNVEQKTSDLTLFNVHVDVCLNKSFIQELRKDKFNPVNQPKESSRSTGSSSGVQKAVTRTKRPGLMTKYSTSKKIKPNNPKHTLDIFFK
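Kinetic fluorescence readout at 0 and 10 min followed reaction start with substrate at 50 nM final. Beforehand, enzyme (10 nM Pol kappa) stood 15 min with compound at room temperature; buffer-only wells were negative controls.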
L3MBTL1 block: L3MBTL1 (human) inhibition | AlphaScreen L3MBTL1–H3K9me1 peptide binding | Potency, µM (highest dose often 57.1 µM), without a hit: at the top dose activity, negative = inhibition, hits mostly inhibitors | 230,000 tested, 0.66% active | AID 485360; further: on the % scale 0 is the no-effect control and ±100 the full control effect; nearly all actives have a fitted effect of over 60% in size
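AlphaScreen assay: L3MBTL1 (50 nM final) was preincubated 30 min at room temperature with biotinylated H3(1-15)K9me1 peptide (75 nM final), then 30 min with library compounds; streptavidin donor and nickel chelate acceptor beads (10 ug/mL final) added, 30 min dark.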
Pol eta inh: DNA polymerase eta (human) inhibition; Potency, µM (doses to about 114 µM), for inactives: at the highest dose activity change, negative = inhibition, hits mostly inhibitors; 390,000 tested, 1.2% active; Q9Y253; AID 588591; recombinant Pol eta, fluorescent DNA replication assay; further: on the % scale 0 is the no-effect control and ±100 the full control effect
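Fluorescent replication assay: 50 nM final substrate added after a 15 min room-temperature compound preincubation with 10 nM enzyme. Signal taken at 0 min and again at 10 min.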
Numbers without * were called inactive; u = inconclusive; x = no result given; [ ] = remark or other dose. The list is not random: actives were taken first. Their share in the collection is about 2.4%. The call rests on the fitted dose curve; in most records, active means well fitted curve in the direction sought with a large enough effect; inconclusive means small, poorly fitted or top-dose-only effect, or another doubt; inactive means no such curve, though single readings can be large; an effect the other way counts as inactive or inconclusive. Potency means the concentration at half of the fitted maximal effect.

SMILES | POLI inh | POLB inh | POLK inh | L3MBTL1 block | Pol eta inh
Cc1ccc(O)c(/C=N/NC(=O)Cc2ccc(Cl)cc2)c1 | -5.8% | 25.1µM* | -8.2% | 5.7% | 6.3%
CCCn1nc(C(=O)Nc2ccc(S(=O)(=O)Nc3ncccn3)cc2)c2ccccc2c1=O | u | 1.2% | -24.2% | x | 50.1µM*
Cc1ccc(-c2nn(-c3ccccc3)cc2C(=O)O)o1 | x | 15.8µM* | x | 2.82µM* | x
CCOc1ccc(NC(=O)CSc2nnc(-c3ccc(OCC)cc3)o2)cc1 | -1.0% | 1.5% | -1.0% | x | 9.4%
O=C(CCNC(=O)c1ccc(Br)cc1)NCc1ccco1 | -17.8% | x | 1.0% | -6.3% | -12.0%
C=CCOc1c(Br)cc(/C=C2/C(=O)ON=C2C)cc1OC | 89.1µM* | -0.4% | -2.5% | x | -11.5%
O=C(/C=C/c1ccco1)Nc1ccc(F)cc1 | u | 31.6µM* | -2.3%[60.1 µM] | -24.4% | x
O=c1oc(-c2ccccc2)nc2sc3c(c12)CCC3 | u | 11.2µM* | 79.4µM* | 12.6µM* | u
CC(C)NC(=O)CC(=O)N/N=C/c1cccs1 | 25.0% | 14.1µM* | -2.2% | 0.6% | -1.4%
COc1ccc2[nH]c(=O)c(CN(Cc3nnnn3Cc3ccco3)C3CCCCC3)cc2c1 | 20µM* | 28.2µM* | 35.5µM* | u | -8.3%
Cc1[nH]n(-c2ccc(Br)cc2)c(=O)c1C=Nc1ccc(S(=O)(=O)Nc2nccs2)cc1 | u | u | -16.8% | -15.6% | 44.7µM*
C#CCOCCOCCOCCNc1nc(N2CCN(C(=O)Cn3cc(CCCCN)nn3)CC2)nc(N2CCN(C(=O)Cn3cc(CC(C)O)nn3)CC2)n1 (configuration not stated) | 22.5% | -23.1% | 4.7% | 0.6% | 5.6%
C=C/C(C)=C/C[C@H]1C(=C)CCC2[C@](C)(C(=O)O)CCC[C@@]21C (some centres not stated) | u | x | u | -11.3% | 8.91µM*
CC(C)(C)c1ccc(C(=O)NC2(C(F)(F)F)NC(=O)N(CCc3ccccc3)C2=O)cc1 (configuration not stated) | -14.2% | 19.9% | -4.2% | x | -11.1%
Nc1cccc(-c2c[nH]c3ncc(-c4cccnc4)cc23)c1 | -12.7% | x | -4.3% | x | -8.5%
Cn1ncc(Cl)c1C(=O)Nc1cccc(Cl)c1 | 32.8% | 25.1% | -14.5% | -3.1% | -2.8%
O=C(COc1ccc(Cl)cc1)NCC(c1cccs1)S(=O)(=O)c1ccc(F)cc1 (configuration not stated) | 2.8% | 7.2% | -13.5%[60.1 µM] | x | -15.3%
CCN1CCN(c2cc(C)c3cc(NC(=O)c4ccc(OC)c(OC)c4)ccc3n2)CC1 | u | 8.91µM* | u | x | u
COc1ccc(-c2nnc(Nc3nc4c(OC)cccc4s3)o2)cc1 | u | 31.6µM* | 35.5µM* | -1.1% | 79.4µM*
O=c1c(Cl)c(O)c2cccc3c4ccccc4n1c23 | 1.3% | u | -5.1% | -0.4% | u
O=C(NCc1ccccn1)c1ccc(Cn2c(=S)[nH]c3ccccc3c2=O)cc1 | 50.1µM* | u | -11.2% | x | -17.4%
COc1ccc(NS(=O)(=O)c2ccc(O)c(NC(=O)c3cc4c(C)nn(-c5ccc(F)cc5)c4s3)c2)cc1 | 28.2µM* | 10µM* | u | -14.9% | 20µM*
O=C1N[C@@H]2[C@H](CCCCC(=O)Oc3ccc([N+](=O)[O-])cc3)SC[C@H]2N1 | x | x | 8.7%[60.1 µM] | x | x
CC(=O)N(CCP(=O)(c1ccccc1)c1ccccc1)Cc1ccco1 | -5.8% | -14.6% | -4.0% | -1.3% | -12.6%
C=CCSc1nnc(-c2cccc3ccccc23)o1 | -20.0% | x | -12.2% | 7.94µM* | -6.2%
